From PubChem BioAssay AID504652 (National Center for Advancing Translational Sciences (NCATS), 2011) come the findings set out here.

The whole screen tested about 360,000 compounds, of which about 11,000 (3.1%) were called active. Shown is part of a subset that was picked to be rich in actives. Values without a mark were called inactive. Rule as the data show it: active = activity change below about -30%; inactive = the rest.
% is scaled to controls: 0 for no effect and ±100 for the full control effect.

D(1A) dopamine receptor (Homo sapiens), sequence (P21728 whole entry, looked up): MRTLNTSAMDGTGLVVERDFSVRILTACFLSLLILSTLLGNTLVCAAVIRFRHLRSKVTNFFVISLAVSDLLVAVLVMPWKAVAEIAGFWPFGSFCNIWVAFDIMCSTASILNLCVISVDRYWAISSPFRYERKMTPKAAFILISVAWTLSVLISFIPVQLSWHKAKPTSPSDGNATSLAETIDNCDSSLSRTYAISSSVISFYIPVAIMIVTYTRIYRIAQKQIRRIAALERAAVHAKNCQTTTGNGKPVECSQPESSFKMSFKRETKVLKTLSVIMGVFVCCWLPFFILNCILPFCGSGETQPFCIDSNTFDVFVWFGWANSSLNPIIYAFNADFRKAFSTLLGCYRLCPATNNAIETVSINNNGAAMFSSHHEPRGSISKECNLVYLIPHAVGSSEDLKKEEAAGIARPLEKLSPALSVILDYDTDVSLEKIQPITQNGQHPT

In the test the target is D(1A) dopamine receptor (Homo sapiens) (UniProt P21728). Nature of the test: Antagonist of Human D 1 Dopamine Receptor: qHTS. Conditions: HEK293 TREx D1 cells, calcium flux, dopamine EC80; at 10 µM; stronger effect = lower value. The method in brief:
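Cells carrying a force-coupled, tetracycline-inducible human D1 receptor report calcium flux. Each well gets a 10 s baseline, compound with 180 s monitoring, then an EC80 dopamine stimulus with a second 180 s kinetic read.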
Background: Quantitative high-throughput screening tests each substance at several concentrations.
For `O=C(Nc1cccc(O)c1)c1ccc(C(=O)c2ccccc2)o1`, the activity change, negative = inhibition is -9.29%. For `COc1ccccc1NC(=O)c1cc(S(=O)(=O)NCCc2ccccc2)ccc1F`, the activity change, negative = inhibition was -14.3%. The same measure for `COc1ccccc1NC(=O)Nc1nnc(Cc2ccc(F)cc2)s1`: -35.5% (active); for `CN1CCN(c2ccc([N+](=O)[O-])c(Sc3nc4ccccc4[nH]3)c2)CC1`: -1.85%. The same measure for `O=C(Nc1cccc(-c2cccc(Cl)c2)c1)C1CCN(C2CCC2)CC1`: -10%; for `Cc1ccc(N2CC(C(=O)Nc3ccc(N(C)C)cc3)CC2=O)cc1Cl` (configuration not stated): 2.7%. The same measure for `Cc1cc2c(cc3c(SCc4cccc(Cl)c4)nnc(C)n32)o1`: -2.95%.

For the compound `CC(=O)c1ccc(NC(c2ccc(F)cc2)c2nnc(-c3ccccc3)o2)cc1` (configuration not stated), the activity change, negative = inhibition was -24.1%. The same measure for `COc1ccc(OC)c(-n2nnc(-c3nc(-c4cc(OC)c(OC)c(OC)c4)no3)c2C)c1`: -6.72%; for `Cn1nc(-c2ccccc2)c(CO)c1Sc1ccccc1`: -64.5% (active). With `O=C(c1cc(-c2ccc(O)cc2)on1)N1CCOCC1`, the activity change, negative = inhibition is -2.21%.

In the case of `COc1ccc(NC(=O)CCC(=O)Nc2cc(OC)c(NC(=O)c3ccco3)cc2OC)c(OC)c1`, the activity change, negative = inhibition was -3.66%.

With `Brc1cccc(-c2nnn3c2nc(NC2CCCCC2)c2ccccc23)c1`, the activity change, negative = inhibition is 11.9%.

`COc1ccc(CNS(=O)(=O)c2cc(-c3cc(C)no3)ccc2C(C)C)cc1`: the activity change, negative = inhibition is -31% (active). The same measure for `COc1ccc(-c2cn3nc(N4CCC(C(=O)Nc5cccc(C)c5C)CC4)sc3n2)cc1`: -7.07%; for `CCOC(=O)N1CCc2c(sc3c2c(=O)n(-c2ccc(CC)cc2)c(=O)n3C)C1`: 5.44%; for `COc1cc(OC)c(NC(=O)N2CC3CCCN3c3ccccc32)cc1Cl` (configuration not stated): 46.3%.

Regarding `CCOc1ccc(CCNC(=O)c2cc3c(=O)n(C)c4ccccc4c3n2C)cc1`, the activity change, negative = inhibition is -46.8% (active). For the compound `Cc1ccc2nc(COc3ccc(N(C)S(=O)(=O)c4ccccc4)cc3)cc(=O)n2c1`, the activity change, negative = inhibition was -32.1% (active). For the compound `CC1CCc2noc(NC(=O)c3ccc([N+](=O)[O-])cc3)c2C1` (configuration not stated), the activity change, negative = inhibition was -19.9%. The same measure for `N#C/C(=C\N1CCOCC1)S(=O)(=O)c1ccc(Cl)cc1`: -41.8% (active); for `CCN1CCN(c2ncnc3c2cnn3-c2ccc(C)c(C)c2)CC1`: 0.119%. Next, `Cc1ccc2[nH]c3c(c2c1)CN(C(=O)CN1CCN(c2ccccc2)CC1)CC3`: -26.5%; `CCS(=O)(=O)N1CCc2cc(C(=O)NCc3ccc(OC)cc3)ccc21`: 1.59%. The same measure for `CCOC(=O)c1c(NC(=O)C(C)Sc2c[nH]c3ccccc23)sc2c1CCC2` (configuration not stated): 4.04%. With `O=C(O)C1CCN(S(=O)(=O)N2CCOCC2)CC1`, the activity change, negative = inhibition was 0.172%.

`COc1ccc(C(=O)Nc2ccc(-n3nncc3-c3ccccc3)cc2)cc1OC`: the activity change, negative = inhibition is -8.31%. The same measure for `CCc1ccc(CN(Cc2ccco2)C(=O)COc2ccc(Cl)c(C)c2)cc1`: -3.05%; for `COc1ccc(CNC(=O)C2CC(c3ccc(C(F)(F)F)cc3)=NO2)cc1` (configuration not stated): -1.82%; for `CCN(CC)C(=O)CCC(=O)Nc1ccc(C(=O)OC)cc1`: -2.84%. For `[O-][n+]1c2c(nn1-c1ccc(Cl)c(Cl)c1)-c1nonc1CC2`, the activity change, negative = inhibition was -35.4% (active).

As to `CCOC(=O)N1CCN(S(=O)(=O)c2ccc(Br)cc2)CC1`, the activity change, negative = inhibition was -1.63%. In the case of `Cc1ccsc1/C=N/n1c(=S)[nH]nc(C)c1=O`, the activity change, negative = inhibition is 0.744%. Next, `COc1ccc(C(=O)COC(=O)c2ccc([N+](=O)[O-])s2)cc1OC`: 3.97%. Next, `CCCc1cc(C(=O)Nc2ccc(C(=O)OC)cc2)cs1`: -31.2% (active). Next, `CCN(CC)c1ccc(NC(=O)CN2CCN(CC(=O)Nc3ccc(Cl)cc3)CC2)cc1`: 7.6%.

As to `N#C/C(=C\c1ccccc1F)c1nc2ccccc2c(=O)[nH]1`, the activity change, negative = inhibition is -3.28%.

As for `Cc1oc2c(c1C(=O)Nc1ccc(F)c(F)c1)C1=NCCN1C=N2`, the activity change, negative = inhibition is -2.12%. For `Cc1ccc(-c2nnc(SCC(=O)NCc3ccccc3)nc2-c2ccc(C)cc2)cc1`, the activity change, negative = inhibition was -16.8%. The same measure for `CC(C)c1ccc(NS(=O)(=O)c2ccc3[nH]cc(C(=O)NC4CCCC4)c(=O)c3c2)cc1`: 19.6%. Next, `c1ccc2cc(OCCN3CCCC3)ccc2c1`: 12.7%; `Cc1ccc(NC2=C(Cl)C(=O)OC2OC(=O)c2ccccc2C)cc1` (configuration not stated): -33.8% (active); `CC(=O)Nc1cccc(NC(=O)CSc2nccn2Cc2ccc3c(c2)OCO3)c1`: 1.91%. Next, `CC(C)c1ccc(OCC(=O)N(Cc2ccc(N(C)C)cc2)C2CCS(=O)(=O)C2)cc1` (configuration not stated): 12%; `CCCCC(=O)NNC(=S)NC(=O)C(c1ccccc1)c1ccccc1`: -50.5% (active); `CCCCOc1ccc(CSC(=N)N)cc1[N+](=O)[O-]`: 25.1%. Regarding `COc1cc(/C=C2\CCCc3c2nc2ccccc2c3C(=O)O)cc(Cl)c1O`, the activity change, negative = inhibition was -14.9%.

For `O=C1CCCN1C(=O)COc1ccc([N+](=O)[O-])cc1`, the activity change, negative = inhibition is -83.3% (active). Next, `Cn1c(N)c(C(=O)COC(=O)c2cnc(Cl)c(Cl)c2)c(=O)n(C)c1=O`: 12.2%; `COc1cc(C)c(S(=O)(=O)N2CCOCC2)c(C)c1C`: -2.39%. For `CCOc1ccc(NC(=O)c2ncoc2-c2ccco2)cc1`, the activity change, negative = inhibition is 0.181%. The same measure for `CCCSC(=S)NC1CCS(=O)(=O)C1` (configuration not stated): -7.48%. The same measure for `O=C(CCSCc1ccccc1F)N1CCN(c2ccc(Cl)cc2)CC1`: -33.3% (active). The same measure for `CCc1ccccc1N1CC(c2nc3ccccc3n2CCCCOc2ccccc2)CC1=O` (configuration not stated): -13.7%; for `O=C(Cc1ccc(F)cc1)N1CCN=C1SCc1cccc([N+](=O)[O-])c1`: -1.86%.

Turning to `COc1ccc(NC(=O)CCC(=O)Nc2nnc(C3CCCCC3)s2)cc1`, the activity change, negative = inhibition was 5.47%.

With `CCOc1ccc(CNC(=O)c2ccc(CS(=O)c3ccccc3)o2)cc1` (configuration not stated), the activity change, negative = inhibition is -7.56%.
